Test results published in PubChem BioAssay AID1085 (Emory University Molecular Libraries Screening Center, 2008).
Hit rate of the full screen: of about 220,000 compounds, about 930 (0.42%) were called active. The sample as a whole holds a higher share of actives than the screen did. A number with no mark means an inactive call. No stated cut-off is given here; in the data, active means inhibition above about 50%; inactive means the rest.

biological target: Glycoprotein 42 (Epstein-Barr virus (strain AG876)) (UniProt Q1HVG2); test: EBV glycoprotein 42 binding blockers – biochemical, uHTS, fluorescence polarization, primary screen (AID 1085); settings: Fluorescence polarization binding assay, mP read-out; stronger effect = higher value; tested at 21.74 µM
Sequence (Q1HVG2 whole entry, looked up): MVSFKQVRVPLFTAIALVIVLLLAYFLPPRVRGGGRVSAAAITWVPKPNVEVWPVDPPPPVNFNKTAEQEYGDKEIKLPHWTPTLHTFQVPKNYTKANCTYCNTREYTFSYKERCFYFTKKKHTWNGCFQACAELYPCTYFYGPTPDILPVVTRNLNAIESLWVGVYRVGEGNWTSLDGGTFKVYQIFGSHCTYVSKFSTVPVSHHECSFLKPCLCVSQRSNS

Row | Structure (SMILES) | inhibition
1 | O=C1NC(=O)N(c2ccccc2)C(=O)/C1=C/c1ccc([N+](=O)[O-])s1 | -9.65%
2 | O=c1[nH]c(=O)n(CCc2ccccc2)c(O)c1/C=N/N1CCOCC1 | -16.8%
3 | CN(C)CC1Oc2ccccc2OC1(O)c1ccccc1 (stereo not given) | -12%
4 | Cc1cccc(N2C(=O)NC(=O)/C(=C\c3cnn(-c4ccccc4)c3)C2=O)c1 | -3.6%
5 | O=C1NC(=O)N(c2ccc(F)cc2)C(=O)/C1=C/c1ccc2c(c1)CCCN2Cc1ccccc1 | 187% (active)
